Broadly, the AC50 is the concentration at which the activity in the assay is half-maximal.

We go through 86 compounds from PubChem BioAssay AID1851 (National Center for Advancing Translational Sciences (NCATS), 2009).

“And” between values parts separate entries of the source, which are not always exact repeats. Equal values may be shown once. Screen size: about 16,000 compounds; about 5,800 (36%) were called active. Roughly 23% stayed inconclusive and do not appear here. Some of the results follow. A number with no mark means an inactive call. Calls follow the shape of the dose curve; as a rule, active = well fitted curve in the direction sought with a large enough effect; inconclusive = small, poorly fitted or top-dose-only effect, or effect the other way; inactive = no such curve, though single readings can be large or run the other way.
% is scaled to controls: 0 for no effect and ±100 for the full control effect.

The target of this assay is Cytochrome P450 2C19 (Homo sapiens) (UniProt P33261). The assay is described as follows: Cytochrome panel assay with activity outcomes. Conditions: recombinant CYP, pro-luciferin dealkylation, luminescence, p450-cyp2c19; series mostly up to 57.1 µM.
Chain of Cytochrome P450 2C19 (Homo sapiens) (P33261 whole entry, looked up): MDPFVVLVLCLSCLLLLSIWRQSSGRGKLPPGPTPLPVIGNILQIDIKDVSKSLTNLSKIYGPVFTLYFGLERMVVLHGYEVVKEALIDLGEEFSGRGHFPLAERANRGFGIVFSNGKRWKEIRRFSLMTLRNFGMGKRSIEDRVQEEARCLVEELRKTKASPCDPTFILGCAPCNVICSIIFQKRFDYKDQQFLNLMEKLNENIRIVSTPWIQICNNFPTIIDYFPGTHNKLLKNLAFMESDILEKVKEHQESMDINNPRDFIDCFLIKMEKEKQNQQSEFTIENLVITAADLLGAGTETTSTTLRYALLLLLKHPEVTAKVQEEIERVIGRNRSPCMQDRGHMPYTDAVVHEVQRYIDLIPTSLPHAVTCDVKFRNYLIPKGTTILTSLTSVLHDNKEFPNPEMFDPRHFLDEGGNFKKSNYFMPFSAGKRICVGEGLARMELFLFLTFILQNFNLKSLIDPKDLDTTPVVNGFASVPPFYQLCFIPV
`COc1cc(O)oc1C=Nc1ccc(Cl)cc1`: the AC50 was 6.31 µM (active). `COc1ccc2[nH]cc(CCNc3ccnc(-c4cccnc4)n3)c2c1`: the AC50 is 1 µM (active). Regarding `O=C(c1cc(Br)ccc1O)c1cc(Br)ccc1O`, the AC50 was 0.2 µM (active). Same read-out and setting: the result for `N[C@@H]1CONC1=O` reads “inactive”; that for `N#Cc1cccc(NC(=O)N2CC[C@@]3(CCCN(C(=O)c4ccco4)C3)C2)c1`, “inactive”.

As to `C=CCc1ccccc1OC[C@H](O)CNC(C)C`, the AC50 entry is “inactive”. Take `Nc1nc(SCC(=O)O)[nH]c(=O)c1N`: the activity, negative = inhibition was 25.5% [at 11.4 µM].

As for `Nn1c(SCC(=O)N2CCOCC2)nnc1-c1ccccc1Cl`, the AC50 result is “inactive”. With `Cn1cc(/C=N/n2cnc3scc(-c4ccccc4)c3c2=O)c2ccccc21`, the AC50 is 8.91 µM (active). Turning to `O=S(=O)(c1ccccc1)N1CCC[C@@]2(CCN(c3cccc(-c4ccccc4)c3)C2)C1`, the AC50 entry was “inactive”. As to `O=C(CSCc1cccc(Cl)c1)N/N=C/c1ccc(OCC(=O)N2CCCCC2)cc1`, the AC50 is 3.16 µM (active).

`O=S(=O)(NCCCCCCc1ccccc1)c1cccc2c(Cl)cccc12`: the AC50 was 1 µM (active). `COc1ccc2c(c1)CCc1c(C(=O)N3CCCCCC3)noc1-2`: the AC50 is 11.2 µM (active).

For `Cc1ccc(-c2csc3ncnc(NCCN4CCOCC4)c23)cc1`, the AC50 was 11.2 µM (active).

For `COc1cccc(C2=NOC(C(=O)Nc3cccnc3)C2)c1` (stereo unspecified), the AC50 is 10 µM (active). On to `C=CCc1cc(C=O)cc(OC)c1OCc1ccc(Cl)cc1`, for which the AC50 is 0.794 µM (active).

Turning to `Nc1ccc(CCNc2ncnc3c2ncn3[C@@H]2O[C@@H](CO)[C@H](O)[C@@H]2O)cc1`, the AC50 entry is “inactive”. As for `CC(=O)Oc1ccccc1C(=O)Oc1ccccc1C(=O)O`, the activity, negative = inhibition is -8.83% [at 25.6 µM]. In the case of `S=C(S)NCCCn1ccnc1`, the activity, negative = inhibition is -30% [at 11.4 µM]. For the compound `O=C(Nc1ccccc1N1CCN(C(=O)c2ccccc2)CC1)c1cc(Br)ccc1Cl`, the AC50 was 3.16 µM (active). On the same count and under the same terms, the value for `CC(=O)Nc1ccc(S(=O)(=O)c2ccc(N)cc2)cc1` was 15.8 µM (active); that for `Cc1cc(C)c(NC(=O)C2CCCN2C)c(C)c1` (stereo unspecified) was “inactive”; that for `COc1ccc(-c2noc(N(C)CC(=O)Nc3cccc(C(F)(F)F)c3)n2)cc1` was 4.47 µM (active). On the same count and under the same terms, the result for `CCCCN1CCC(CCC(=O)c2cc(Cl)c(N)cc2OC)CC1` reads “inactive”; that for `FC(F)(F)c1ccccc1-c1ccc2ncnc(NCc3cccnc3)c2c1`, 0.00794 µM (active); that for `CC(=O)NCCNc1nc(-c2ccccc2C(F)(F)F)nc2ccccc12`, “inactive”. `Cc1c(CCC(C)C)c(-n2ccnc2C)n2c(nc3ccccc32)c1C#N`: the AC50 entry was “inactive”. In the case of `CO[C@H]1COC(=O)C/C=C\[C@@H](C)COC(=O)[C@@H](CCSC)NC(=O)C/C=C\[C@@H]1C`, the activity, negative = inhibition is -53.8% [at 11.4 µM] and -16.1% [at 11.4 µM]. On to `O=C(O)c1c(Br)c(Br)c(Br)c(Br)c1C1c2ccc(O)cc2Oc2cc(O)ccc21`, for which the activity, negative = inhibition was -94.3% [at 11.4 µM]. Consider `C[C@@H]1NCC[C@H](CC(=O)O)[C@H]1CC(=O)O`, for which the activity, negative = inhibition was 4.52% [at 11.4 µM].

Consider `C[C@@]12CC3CC(N)(C1)C[C@@](C)(C3)C2`, for which the activity, negative = inhibition was -6.2% [at 25.6 µM]. For `Cc1cccc(OCCCCCn2ccnc2)c1`, the AC50 is 0.0398 µM (active). Consider `c1csc(CNc2cc(-c3ccoc3)ncn2)c1`, for which the AC50 is 10 µM (active). Turning to `O=C(c1cnccn1)N1CCC2(CCCN(c3ncccn3)C2)CC1`, the AC50 result is “inactive”.

With `COc1ccc(-c2nc(-c3ccccc3)c(-c3cc([N+](=O)[O-])ccc3C)[nH]2)cc1O`, the AC50 is 8.91 µM (active). On the same count and under the same terms, the value for `O=S(=O)(c1ccccc1)N1CCC2(CCCN(c3cccc(-c4ccccc4)c3)C2)CC1` was “inactive”. Still for that read-out and setting: the result for `COc1ccc2cc3cc(C(=O)NCCCN4CCOCC4)oc3nc2c1` reads “inactive”; that for `CCOC(=O)c1c(NC(=O)c2ccc(S(=O)(=O)N3CCOCC3)cc2)sc2c1CCN(C)C2`, “inactive”; that for `CN(C)c1ncc2ncc(=O)n(CCC#N)c2n1`, “inactive”. For the compound `CC(C)(C[C@@]1(C)NC(=O)NC1=O)OCc1ccccc1`, the activity, negative = inhibition was 18.1% [at 11.4 µM].

Turning to `Cc1ccc(S(=O)(=O)CCc2nnc(NC(=O)COc3cccc(C)c3)s2)cc1`, the AC50 entry is “inactive”. Same read-out and setting: the value for `Cc1cc(C)c(S(=O)(=O)NCC2CCC(C(=O)NCc3ccc4c(c3)OCO4)CC2)c(C)c1` (stereo unspecified) was 6.31 µM (active); that for `Cc1ccc(C)c(-n2c(Cc3cc(=O)[nH]c(=O)[nH]3)nnc2SCC(=O)NCC2CCCO2)c1` (stereo unspecified) was “inactive”; that for `Cc1ccc(C)c(NC(=O)C2CC3c4ccccc4C2c2ccccc23)c1` (stereo unspecified) was 20 µM (active). For `Nc1nc2c(c(=O)[nH]1)N(C=O)[C@H](CNc1ccc(C(=O)N[C@@H](CCC(=O)O)C(=O)O)cc1)CN2`, the AC50 result was “inactive”.

Regarding `COCCNC(=O)CCCCCn1c(=S)[nH]c2ccccc2c1=O`, the AC50 is 22.4 µM (active). Regarding `Cc1cccc(CNc2ccnc(-c3cccc(C#N)c3)n2)c1`, the AC50 is 2.51 µM (active). On to `CCOC(=O)N/N=C1/C[C@@H](O)[C@@H](O)[C@@H]2[C@@H]3C(=O)N(CC)C(=O)[C@H]3CC[C@@H]12`, for which the activity, negative = inhibition is 25.5% [at 11.4 µM]. On to `O=P(O)(CCP(=O)(O)c1ccccc1)c1ccccc1`, for which the activity, negative = inhibition is 2.23% [at 11.4 µM]. In the case of `CCC(=O)Nc1cc2c(cc1C(=O)c1ccccc1)OCCO2`, the AC50 is 14.1 µM (active). Take `O=c1oc2c(CN3CCOCC3)c(O)ccc2c2ccccc12`: the AC50 was 14.1 µM (active). Take `CC(C(=O)NC1CCCC1)N(C(=O)c1ccc(-c2ccccc2)[nH]1)c1ccccc1F` (stereo unspecified): the AC50 was 3.98 µM (active).

As for `CCc1ccc(NC(=O)Cn2nc(C(F)(F)F)c3c2CCC3)cc1`, the AC50 is 7.94 µM (active). On the same count and under the same terms, the result for `O=c1nc(-c2ccccc2)cc(C(F)(F)F)[nH]1` reads “inactive”. Take `Cc1ccc([N+](=O)[O-])cc1NC(=S)NC(=O)CC(C)(C)C`: the AC50 is 4.47 µM (active). `Nc1nc(N)nc(CC(=O)O)n1`: the activity, negative = inhibition was -6.24% [at 11.4 µM].

`COc1cc(/C=N/O)cc(Br)c1OCc1ccc(Cl)cc1`: the AC50 is 1.58 µM (active). As for `Cc1ccc(NC(=O)NNC(=O)Cn2nc(-c3ccccc3)c(-c3ccccc3)c(C#N)c2=O)cc1`, the AC50 was 17.8 µM (active). Same read-out and setting: the result for `CC1=CC(=C2C(=O)c3ccccc3C2=O)C=C(C)N1Cc1ccco1` reads 4.47 µM (active). With `Cc1nnc(N(C)C(=O)c2ccccn2)s1`, the AC50 entry is “inactive”. Turning to `Cc1ccc(NC(=S)NC(=O)c2c(-c3ccccc3Cl)noc2C)cc1`, the AC50 is 2 µM (active). In the case of `c1cc(CSSCc2ccncc2)ccn1`, the AC50 is 1.26 µM (active). As to `CSc1nc(O)c(Cc2ccccc2)c(=O)[nH]1`, the AC50 result is “inactive”. Consider `COc1ncnc(NS(=O)(=O)c2ccc(N)cc2)c1OC`, for which the activity, negative = inhibition is -33.9% [at 25.6 µM]. Regarding `CCCCCC1=C2CNC(Cc3ccccc3)(C(=O)OC)C=C2C(C)C1=O` (stereo unspecified), the AC50 is 6.31 µM (active).

With `Cc1ccccc1C(C(=O)NCc1ccccc1)N(Cc1ccco1)C(=O)c1ccccn1` (stereo unspecified), the AC50 was 3.55 µM (active).

Turning to `COc1cc(C(=O)OC(C)C(=O)Nc2ccc3c(c2)OCO3)ccc1OCc1c(C)noc1C` (stereo unspecified), the AC50 was 14.1 µM (active).

In the case of `COc1cccc2c1C(=O)c1c(O)c3c(c(O)c1C2=O)C[C@](O)(C(=O)CO)C[C@H]3O[C@@H]1C[C@H](N)[C@H](O)[C@H](C)O1`, the activity, negative = inhibition is 14.8% [at 25.6 µM]. Take `O=C(C/C=N/OCc1ccc(F)cc1Cl)c1cnc(-c2ccccc2)s1`: the AC50 is 1.26 µM (active). `CCc1ccc(N(C(=O)c2snc(C(N)=O)c2N)C(C(=O)NCCC(C)C)c2c[nH]c3ccccc23)cc1` (stereo unspecified): the AC50 was 2.24 µM (active). On to `CC(C)NC[C@@H](O)COc1ccc(COCCOC(C)C)cc1`, for which the AC50 entry was “inactive”. With `O=C(CCN1CCN(CC(=O)Nc2ccccc2Cl)CC1)Nc1ccccc1F`, the AC50 was 2.51 µM (active). Same read-out and setting: the value for `CCOC(=O)c1cnc(-c2ccccc2)nc1Oc1ccc(Cl)cc1` was “inactive”. Turning to `CO/N=C\[C@@H](OC)[C@H](C)/C=C\CC(=O)OC`, the activity, negative = inhibition was -12.9% [at 11.4 µM]. As to `O=C(O)CSc1cc(-c2ccccc2)nc2ccccc12`, the activity, negative = inhibition is 1.28% [at 11.4 µM]. In the case of `O=C(Nc1cccc(F)c1)N1CCC2(CC1)CCN(C(=O)c1cnccn1)CC2`, the AC50 entry was “inactive”. For `COc1cc(-c2ccc(=O)[nH]n2)ccc1OC(F)F`, the activity, negative = inhibition is -35% [at 25.6 µM]. Regarding `O=C(Nc1ccccc1)/C(=C\c1ccncc1)NC(=O)c1ccccc1`, the AC50 is 0.126 µM (active). As for `COCCn1c(=O)c(-c2cc(F)cc(F)c2)nc2cnc(N3CCOCC3)nc21`, the AC50 entry is “inactive”. With `CN(C)Cc1ccccc1-c1cc(-n2ccnc2)ncn1`, the AC50 is 25.1 µM (active). For the compound `CC1(C(=O)CSc2nc3ccccc3s2)CCC(=O)O1` (stereo unspecified), the AC50 is 11.2 µM (active). Consider `CCNc1ncc2nc(C)c(=O)n(Cc3cccc(OC)c3)c2n1`, for which the AC50 was 10 µM (active). Take `CCCCOC1(c2ccccc2)OC(=O)c2ccccc21` (stereo unspecified): the AC50 is 6.31 µM (active). In the case of `Cc1[nH]nc2nc(SCC(=O)NCC3CCCO3)n(-c3ccc(Br)cc3)c(=N)c12` (stereo unspecified), the AC50 is 11.2 µM (active). For `COc1ccc(NC(=O)N2CC3(CCN(C(=O)c4csnn4)CC3)C2)cc1`, the AC50 entry is “inactive”.

Consider `Cc1cc(Cc2cc(C)cc(C(C)(C)C)c2O)c(O)c(Cc2cc(C)cc(C(C)(C)C)c2O)c1`, for which the AC50 was 3.16 µM (active).
